Bioassay records: PubChem BioAssay, several laboratories
PrPC TRFRET – cell surface PrPC inhibition, primary TR-FRET screen; P04156; TR-FRET read-out; inhibition, % at 13.8 µM; 370,000 compounds, 0.43% hits; AID 720596; in the data active = inhibition above about 24%; note: 0% = median of the test wells and 100% = reference compound wells
BJeLR viability – kills HRASV12-expressing BJeLR cells; BJeLR (HRASV12) viability, CellTiter-Glo ATP luminescence, 48 h; inhibition, % (test concentration not listed); 300,000 compounds, 0.17% hits; AID 1554; in the data active = inhibition above about 50%
FBA Mtb inh – Mtb fructose-bisphosphate aldolase inhibition; purified M. tuberculosis FBA, fluorescence read-out; inhibition, % at 1 µM; 360,000 compounds, 2.3% hits; in the data active = inhibition above about 27%;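 note: 0% = vehicle and 100% = reference inhibitor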
Target sequence (P9WQA3 whole entry, looked up): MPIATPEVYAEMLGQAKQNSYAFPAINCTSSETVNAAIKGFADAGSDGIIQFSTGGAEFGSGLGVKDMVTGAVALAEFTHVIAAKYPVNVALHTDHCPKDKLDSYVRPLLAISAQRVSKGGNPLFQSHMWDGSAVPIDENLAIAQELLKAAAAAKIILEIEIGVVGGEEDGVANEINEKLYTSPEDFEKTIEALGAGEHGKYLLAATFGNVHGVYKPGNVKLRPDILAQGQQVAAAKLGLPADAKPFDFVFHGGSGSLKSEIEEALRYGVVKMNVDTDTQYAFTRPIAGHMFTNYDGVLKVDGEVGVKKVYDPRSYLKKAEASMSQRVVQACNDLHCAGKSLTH
GDH-TPI inh – inhibits GDH-TPI coupling enzymes, artifact for Mtb FBA screen; GDH-TPI coupled enzyme counterscreen, NADH absorbance; inhibition, % at 4.8 µM; 360,000 compounds, 1.2% hits; AID 588335; in the data active = inhibition above about 30%;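 note: 0% = DMSO wells and 100% = wells lacking the enzyme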
RecA splice inh – Mtb RecA intein splicing inhibition; inhibition, % (no concentration beside the values); 290,000 compounds, 0.75% hits; cell-free RecA intein splicing, fluorescence; AID 2221; P9WHJ3; in the data active = inhibition above about 30%;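 note: 0% = vehicle wells and 100% = reference inhibitor control wells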
* marks the source's active call; other numbers are inactive results; i = inactive; / = not tested or not shown; + = active, no number. An excerpt weighted towards active compounds, which were near 4.2% of everything screened.

SMILES | PrPC TRFRET | BJeLR viability | FBA Mtb inh | GDH-TPI inh | RecA splice inh
CC(=O)/C(N=Nc1ccc(-n2ccc(C(F)(F)F)n2)cc1)=C(\C)O | 7 | -5 | -1 | 35* | 3
COc1ccc(-c2nnc3ccc(SCC(=O)N4CCCC4)nn23)cc1 | -1 | -6 | 4 | 7 | -2
COc1ccc(-c2cc3nc(CCl)[nH]c(=O)c3s2)cc1 | 3 | -2 | 160* | 19 | 10
CCOc1cccc2sc(Nc3nc4ccc(NC(C)=O)cc4s3)nc12 | 4 | -9 | 119* | 39* | 2
O=C1C=C(Nc2ccc(O)cc2)CC(c2ccco2)C1 (centres undefined) | 0 | 0 | -2 | 14 | -3
O=C(CCCN1C(=O)/C(=C\c2ccccc2)SC1=S)Nc1ccc(O)cc1C(=O)O | -11 | 2 | 0 | 25 | 41*
COCCn1c(-c2ccc(NC(C)=O)cc2)nc2c1c(=O)[nH]c(=O)n2CC(C)C | 2 | 8 | 126* | 1 | 3
Cn1cc(C(=O)N/N=C/C(Br)=C/c2ccccc2)ccc1=O | 2 | -5 | 2 | 44* | 0
Cc1ccn(CC(=O)N/N=C/c2cc([N+](=O)[O-])ccc2O)n1 | -11 | 4 | -11 | 49* | -3
CCCCCCCCNS(=O)(=O)CC1NCc2ccc(C)cc21 (centres undefined) | 2 | / | / | / | /
CC(C)(C)OC(=O)NCCCc1ccc2c(c1)[C@]1(CCC[C@@H](OCc3ccccc3)[C@@H]1NC(=O)CCc1ccccc1)C(=O)N2Cc1ccccc1 | -9 | / | / | / | /
COC(=O)C1=CN(Cc2ccc(OC)c(OC)c2)C=C(C(=O)OC)C1c1cccc(F)c1 | 8 | -4 | 123* | 1 | /
CC(=O)Nc1ccc(/C=N/NC(=O)c2cccc(S(=O)(=O)N3CCOCC3)c2)cc1 | -5 | -10 | 1 | 36* | -3
C/C(=N\NC(=O)c1ccc(NS(=O)(=O)c2cccs2)cc1)c1cccs1 | -6 | -4 | 0 | 22 | 1
Cc1ccc(C(=O)NNC(=S)NC(=O)c2ccccc2)cc1 | 17 | 3 | -3 | 31* | 2
COc1ccccc1CCc1nnc(CCC(=O)N(C)Cc2cccc3ncccc23)o1 | -4 | -5 | 159* | -2 | 2
COC(=O)/C=C1\S/C(=N/NC(=O)c2ccccc2)NC1=O | -16 | -9 | -3 | 30 | 11
O=C(NNc1c2ccccc2nc2ccccc12)c1ccc(O)cc1O | -17 | -2 | 5 | 0 | -3
COC(=O)[C@]12C[C@H](CC(=O)NCCc3ccccc3OC)C(=O)N(Cc3cccc4ccccc34)C1=C[C@H](C1CCCC1)O[C@@H]2C | 7 | / | / | / | /
COC(=O)[C@]12C[C@H](CC(=O)NCc3ccc(C)o3)C(=O)N(Cc3ccco3)C1=C[C@H](COCc1ccccc1)O[C@@H]2C | 4 | / | / | / | /
COc1ccc(-n2c(SCC(=O)N(CC(C)C)CC(C)C)nnc2-c2ccncc2)cc1 | 8 | / | / | / | /
CCn1c(=O)c([N+](=O)[O-])c(Cl)c2ccccc21 | / | 4 | 0 | -3 | 41*
CCOC(=O)CCc1c(C)c2ccc(O)cc2oc1=O | 5 | -10 | + | 1 | -29
S=C(Nc1ccccc1)Nc1nccs1 | 11 | 3 | 0 | 20 | 1
O=C1/C(=C/c2cccnc2)CCC/C1=C\c1cccnc1 | 1 | / | / | / | /
SMILES | PrPC TRFRET | BJeLR viability | FBA Mtb inh | GDH-TPI inh | RecA splice inh
COC(=O)[C@H](C(C)C)N(CCCc1cn(CC2CCCCC2)nn1)S(=O)(=O)c1ccccc1Br | 1 | / | / | / | /
CC(NC(=O)/C(C#N)=C/c1ccc(C(=O)O)cc1)c1ccccc1 (centres undefined) | 8 | 1 | -4 | 38* | 2
CNC[C@@H](CC1CCCCC1)NC[C@H](CC(C)C)NCCc1cccc(C(F)(F)F)c1 | -11 | 54* | 4 | -11 | 3
C=C(C)COc1ccc2c(C)c(C)c(=O)oc2c1OCC(=C)C | 3 | 4 | 12 | -6 | 2
CC(=O)N=c1c(C#N)cc2c(=O)n3ccccc3nc2n1CCCOC(C)C | -12 | 2 | + | 4 | -121
COc1ccc(-n2c(SCC(=O)Nc3ccc4c(c3)OCCO4)nnc2-c2ccccc2)cc1 | -6 | / | / | / | /
CCC(=O)Nc1c(C#N)c2nc3ccccc3nc2n1C1CCCCC1 | 1 | -4 | 11 | -10 | 7
COc1cccc(/C=C2\SC(N3CCCC(C)C3)=NC2=O)c1OC (centres undefined) | -14 | -19 | 0 | 33* | 0
C=CCn1c(-c2ccccc2)nc(=S)c2c1CC(C)(C)OC2 | 3 | -8 | -2 | 35* | 0
O=S(=O)(CC1NCCc2ccccc21)NCc1ccc(F)cc1 (centres undefined) | -1 | / | / | / | /
CCOC(=O)[C@@]12CCCC3=C1N(CCC3)C(=O)[C@H]2CC(=O)NCC1CCCCC1 | 0 | / | / | / | /
COC(=O)N/N=C/c1ccc(-c2ccccc2Cl)o1 | -8 | -8 | 0 | 35* | 1
CSc1nc(-c2ccco2)nn1C(=O)c1cccs1 | 0 | -9 | 1 | -2 | 32*
CC(C)OC(=O)/C(=C/c1ccc2c(c1)c1ccccc1n2C)NC(=O)c1ccccc1 | -5 | 16 | 0 | 34* | 1
COc1ccc(C(=O)NCCNc2nc3cc(C)cc(C)c3cc2C#N)cc1 | -4 | / | / | / | /
O=C(Cc1c(F)cccc1Cl)c1ccc(O)cc1O | -2 | 7 | -2 | 34* | 5
O=C(Nc1ccc(Oc2ccccc2)cc1)C1CCCN1S(=O)(=O)c1cccc2cccnc12 (centres undefined) | 4 | / | / | / | /
Cc1cccn2c(=O)c(C=Nc3ccccc3)c(NCc3ccco3)nc12 | / | 7 | 39* | 22 | -6
Cc1nn(-c2ccccc2)c2sc(C(=O)N3CCN(S(=O)(=O)c4ccc(Br)s4)CC3)cc12 | -5 | / | / | / | /
Cc1cc(-c2n[nH]c(=S)n2N=Cc2cc(Br)ccc2F)n[nH]1 | 6 | / | / | / | /
N/C(=N/OC(=O)c1cccc([N+](=O)[O-])c1)c1cccc([N+](=O)[O-])c1 | -6 | -7 | 0 | 4 | -7
COc1ccc(/C=C/C(=O)N2CCN(c3ccccn3)CC2)cc1OC | -3 | 4 | -3 | 39* | -2
CC(=O)c1cccc(NC(=O)c2cc(-c3ccco3)nc3ccccc23)c1 | -7 | 4 | 14 | -5 | -1
CCOc1cc(/C=N/N=C2/NC(=O)C(CC(=O)O)S2)ccc1OCc1ccc(Cl)cc1Cl (centres undefined) | / | 10 | 0 | 28 | 8
CCOC(=O)c1sc(C)c2c(=O)n(CC)nnc12 | -47 | -8 | 4 | 32* | 2
SMILES | PrPC TRFRET | BJeLR viability | FBA Mtb inh | GDH-TPI inh | RecA splice inh
COc1ccc2c(c1)c(=O)oc1cc(OCC(=O)N3CCCC(C)C3)ccc12 (centres undefined) | 5 | -6 | 116* | 17 | -19
Cc1c(N=Nc2c(O)n(Cc3ccccc3)c(=O)[nH]c2=O)c(=O)n(-c2ccccc2)n1C | 4 | 11 | -5 | 36* | 2
O=C(N/N=C/c1ccc2c(c1)OCO2)c1ccccn1 | -6 | 29 | -2 | 41* | -2
CC[n+]1c(/C=C/N(C)c2ccccc2)oc2ccccc21 | 11 | 17 | -1 | 68* | -5
Oc1cccc(NC(=S)Nc2ccc(SC(F)F)cc2)c1 | 7 | -4 | 3 | 11 | 1
CCCCNC(=O)N1CCCC1C(=O)Nc1cccc(OC)c1 (centres undefined) | -5 | / | / | / | /
